EBV gp42 inh = blocks Epstein-Barr virus glycoprotein 42 binding; Q1HVG2; Fluorescence polarization binding assay, mP read-out; actives 0.42% (n = 220,000); inhibition, % (tested at 21.74 µM); AID 1085; in the data active = inhibition above about 50%
Target sequence (Q1HVG2 whole entry, looked up): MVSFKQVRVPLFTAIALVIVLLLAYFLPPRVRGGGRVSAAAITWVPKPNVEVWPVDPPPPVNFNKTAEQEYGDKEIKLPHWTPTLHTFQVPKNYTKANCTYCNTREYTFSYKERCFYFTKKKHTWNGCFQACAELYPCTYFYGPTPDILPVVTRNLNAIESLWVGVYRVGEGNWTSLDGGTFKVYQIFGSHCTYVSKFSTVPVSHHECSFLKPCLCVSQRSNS
LANA DNA inh = KSHV C-LANA DNA binding inhibition; MBP-C-LANA/FAM-LBS DNA binding, fluorescence polarization; inhibition, % at 9 µM; actives 0.078% (n = 340,000); AID 504423;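 active = highest replicate inhibition at or above 60% at 9 µM, even if other replicates fall short; inactive = all replicates below 60% inhibition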
eLon inh = E. coli protease La inhibition; inhibition, % at 7.94 µM; purified E. coli Lon protease, fluorescence polarization; actives 0.42% (n = 360,000); P0A9M0; in the data active = inhibition above about 13%, passing the limit was not always enough
Keap1-Nrf2 PPI = Keap1-Nrf2 (human) interaction inhibition | Q14145 | Keap1 Kelch-Nrf2 peptide fluorescence polarization, 1536-well | inhibition, % at 9.4 µM | actives 0.15% (n = 340,000) | AID 504523; in the data active = inhibition above about 12%;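 note: human Keap1 Kelch domain with fluorescein labeled Nrf2 9mer peptide probe; higher means more block of Keap1 binding to Nrf2 peptide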
GLD-1 TGE inh = GLD-1-TGE RNA interaction inhibition (C. elegans); inhibition, % at 5.96 µM; actives 0.44% (n = 320,000); AID 2280; purified GLD-1 + fluorescein TGE RNA, fluorescence polarization;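 active = percent inhibition above a per-plate cutoff, the plate mean of test compounds plus 3 SD, cut at about 30% in these data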
Target sequence (Q17339 whole entry, looked up): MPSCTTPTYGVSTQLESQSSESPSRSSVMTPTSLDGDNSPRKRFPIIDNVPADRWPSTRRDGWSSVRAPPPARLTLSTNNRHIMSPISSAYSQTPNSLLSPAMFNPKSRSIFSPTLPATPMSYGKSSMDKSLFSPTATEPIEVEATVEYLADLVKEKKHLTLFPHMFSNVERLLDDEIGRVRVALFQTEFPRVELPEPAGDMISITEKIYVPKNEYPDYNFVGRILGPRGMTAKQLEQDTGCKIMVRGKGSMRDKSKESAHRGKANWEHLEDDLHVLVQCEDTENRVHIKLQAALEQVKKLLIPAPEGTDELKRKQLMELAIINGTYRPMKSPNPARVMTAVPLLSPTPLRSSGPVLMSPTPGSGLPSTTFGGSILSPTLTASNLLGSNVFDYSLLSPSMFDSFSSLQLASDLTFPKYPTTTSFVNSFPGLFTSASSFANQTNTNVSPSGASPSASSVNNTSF
LANA-H2A inh = blocks KSHV LANA binding to histone H2A/H2B; Q9QR71; cell-free LANA-H2A/H2B peptide, fluorescence polarization; inhibition, % (no concentration beside the values); actives 0.6% (n = 320,000); AID 2629; in the data active = inhibition mostly above about 10%, no sharp cut-off; inactive = mostly below about 6.7%
Hits are given with their value. Most compounds without a hit are left out; they make up all but 1.5% or so of the library.

Results for CCN(CC)c1ccc(/C=C/c2cc(-c3ccccc3)c3ccccc3n2)cc1 ?
EBV gp42 inh: 68.3; LANA DNA inh: inactive; eLon inh: inactive; Keap1-Nrf2 PPI: inactive; GLD-1 TGE inh: inactive; LANA-H2A inh: inactive

What do the screens show for `C[C@]12c3[nH]c4ccccc4c3CCN1C(=O)C(CC(=O)NCc1cccc(C(F)(F)F)c1)C[C@@H]2C(=O)N1CCOCC1` (stereo partly specified)?
LANA DNA inh: inactive; eLon inh: inactive; Keap1-Nrf2 PPI: inactive; GLD-1 TGE inh: inactive; LANA-H2A inh: active

What do the screens show for `Cc1cc(S(=O)(=O)N2CCN(CC(=O)NCCc3cccs3)CC2)ccc1Br`?
LANA DNA inh: inactive; eLon inh: inactive; Keap1-Nrf2 PPI: inactive; GLD-1 TGE inh: inactive; LANA-H2A inh: active

Results for CCCC(=O)Nc1ccc(NC(=O)c2ccco2)cn1 ?
EBV gp42 inh: inactive; LANA DNA inh: inactive; eLon inh: inactive; Keap1-Nrf2 PPI: inactive; GLD-1 TGE inh: inactive; LANA-H2A inh: inactive

What do the screens show for `CC1=Nc2ccccc2/C1=C\c1nc(-c2ccc(F)cc2)oc1O`?
EBV gp42 inh: 138; LANA DNA inh: inactive; eLon inh: inactive; Keap1-Nrf2 PPI: inactive; GLD-1 TGE inh: 172; LANA-H2A inh: inactive

How did CN(C(=S)Nc1ccccc1F)C1(c2ccccc2Cl)CCCCC1=O (stereo unspecified) do in these assays?
EBV gp42 inh: inactive; LANA DNA inh: inactive; eLon inh: inactive; Keap1-Nrf2 PPI: inactive; GLD-1 TGE inh: inactive; LANA-H2A inh: inactive

How did O=C(O)C(C/C(=N/O)c1ccc(Br)cc1)P(=O)(c1ccccc1)c1ccccc1 (stereo unspecified) do in these assays?
EBV gp42 inh: inactive; LANA DNA inh: inactive; eLon inh: inactive; Keap1-Nrf2 PPI: inactive; GLD-1 TGE inh: inactive; LANA-H2A inh: 15

How did O=C(C[n+]1ccc(/C=N/O)cc1)NC1CCCCC1 do in these assays?
EBV gp42 inh: inactive; LANA DNA inh: inactive; eLon inh: inactive; Keap1-Nrf2 PPI: inactive; GLD-1 TGE inh: inactive; LANA-H2A inh: 17

What do the screens show for `C=CCOc1ccc(/C(O)=C2/C(=O)C(=O)N(CCCN3CCOCC3)C2c2ccc(OC)cc2)cc1` (stereo unspecified)?
EBV gp42 inh: inactive; LANA DNA inh: inactive; eLon inh: inactive; Keap1-Nrf2 PPI: inactive; GLD-1 TGE inh: inactive; LANA-H2A inh: 15.5

Results for COc1ccc(NC(=O)N(CCc2ccccc2)Cc2cc3c(C)cc(C)cc3[nH]c2=O)cc1 ?
EBV gp42 inh: 59; LANA DNA inh: inactive; eLon inh: inactive; Keap1-Nrf2 PPI: inactive; GLD-1 TGE inh: inactive; LANA-H2A inh: inactive

How did CC(=O)C1=C(O)C(=O)N(c2ccc(Br)cn2)C1c1ccc(Br)cc1 (stereo unspecified) do in these assays?
EBV gp42 inh: inactive; LANA DNA inh: inactive; eLon inh: inactive; Keap1-Nrf2 PPI: inactive; GLD-1 TGE inh: inactive; LANA-H2A inh: inactive

What do the screens show for `Nc1nc(N)c(Cc2ccc(Cl)cc2Cl)c(N)n1`?
EBV gp42 inh: inactive; LANA DNA inh: inactive; eLon inh: inactive; Keap1-Nrf2 PPI: inactive; GLD-1 TGE inh: inactive; LANA-H2A inh: 32

What do the screens show for `Nc1ncnc2c1ncn2[C@@H]1O[C@H](C(=O)NS(=O)(=O)c2cccs2)[C@@H](O)[C@H]1O`?
eLon inh: inactive

What do the screens show for `CC(C)c1nc(SCC(=O)N2CCCCCC2)c2c(=O)n(C)c(=O)n(C)c2n1`?
LANA DNA inh: inactive; eLon inh: inactive; Keap1-Nrf2 PPI: inactive; GLD-1 TGE inh: inactive; LANA-H2A inh: 53

What do the screens show for `COc1ccc(CN(CCNC(=O)CCCCC(=O)NCCN(Cc2ccc(OC)cc2)C(C)C)C(C)C)cc1`?
LANA DNA inh: inactive; eLon inh: inactive; Keap1-Nrf2 PPI: inactive; GLD-1 TGE inh: inactive; LANA-H2A inh: inactive

How did COc1ccc(OC(F)(F)F)cc1CC1(C)C(=O)Nc2ccc(S(=O)(=O)NC3CCCCC3)cc21 (stereo unspecified) do in these assays?
eLon inh: inactive

What do the screens show for `CC(C)CN(C#N)c1nc(N2CCOCC2)nc(N2CCOCC2)n1`?
EBV gp42 inh: inactive; LANA DNA inh: inactive; eLon inh: inactive; Keap1-Nrf2 PPI: inactive; GLD-1 TGE inh: inactive; LANA-H2A inh: inactive

How did COc1ccc(S(=O)(=O)N2CCC(Nc3ccccc3Cl)CC2)cc1 do in these assays?
LANA DNA inh: inactive; eLon inh: inactive; Keap1-Nrf2 PPI: inactive; LANA-H2A inh: 38.0

How did CCc1ccc(-n2cc(-c3ccc([N+](=O)[O-])cc3)[nH]c2=S)cc1 do in these assays?
EBV gp42 inh: inactive; LANA DNA inh: inactive; eLon inh: inactive; Keap1-Nrf2 PPI: inactive; GLD-1 TGE inh: inactive; LANA-H2A inh: inactive

How did COc1ccc(OC)c(C2=NS(=O)(=O)N(C)C(C(=O)Nc3cccc(C(C)=O)c3)=C2)c1 do in these assays?
LANA DNA inh: inactive; eLon inh: inactive; Keap1-Nrf2 PPI: inactive; GLD-1 TGE inh: inactive; LANA-H2A inh: inactive

What do the screens show for `Cc1ccc(NC(=O)C2CC(=O)n3c(nc4ccccc43)N2)cc1C` (stereo unspecified)?
EBV gp42 inh: inactive; LANA DNA inh: inactive; eLon inh: inactive; Keap1-Nrf2 PPI: inactive; GLD-1 TGE inh: inactive; LANA-H2A inh: 16

How did Cc1ccccc1NC(=O)CSc1n[nH]c(-c2ccco2)n1 do in these assays?
EBV gp42 inh: inactive; LANA DNA inh: inactive; eLon inh: inactive; Keap1-Nrf2 PPI: inactive; GLD-1 TGE inh: inactive; LANA-H2A inh: 16

Results for CC1OC23CCCCC2C(C#N)(C(=N)O3)C1(C#N)C#N (stereo unspecified) ?
EBV gp42 inh: inactive; LANA DNA inh: inactive; eLon inh: inactive; Keap1-Nrf2 PPI: inactive; GLD-1 TGE inh: inactive; LANA-H2A inh: inactive

How did O=C1CC2(CCN(C(=O)c3cccc(Br)c3)CC2)Oc2ccccc21 do in these assays?
LANA DNA inh: inactive; eLon inh: inactive; Keap1-Nrf2 PPI: inactive; GLD-1 TGE inh: inactive; LANA-H2A inh: 19

Results for Cc1cccc(N2CCN(S(=O)(=O)c3c(C)[nH]c(C)c3C(=O)N3CCCCC3)CC2)c1C ?
LANA DNA inh: inactive; eLon inh: inactive; Keap1-Nrf2 PPI: inactive; GLD-1 TGE inh: inactive; LANA-H2A inh: inactive

What do the screens show for `CCCn1ncc(CN2CCN(CCc3ccccc3)C(CCO)C2)c1C` (stereo unspecified)?
EBV gp42 inh: inactive; LANA DNA inh: inactive; eLon inh: inactive; Keap1-Nrf2 PPI: inactive; GLD-1 TGE inh: inactive; LANA-H2A inh: inactive

What do the screens show for `COc1ccc2nc(SCC(=O)Nc3ccc(S(=O)(=O)N4CCCC4)cc3)c(C#N)cc2c1`?
EBV gp42 inh: inactive; LANA DNA inh: inactive; eLon inh: inactive; Keap1-Nrf2 PPI: inactive; GLD-1 TGE inh: inactive; LANA-H2A inh: inactive

How did O=C(O)C1Nc2c(O)cccc2C2C=CCC12 (stereo unspecified) do in these assays?
EBV gp42 inh: 107.8; LANA DNA inh: inactive; eLon inh: inactive; Keap1-Nrf2 PPI: inactive; GLD-1 TGE inh: inactive; LANA-H2A inh: inactive

How did COC(=O)[C@@]1(Cc2ccc(F)cc2)[C@H]2c3cc(C(=O)N4CCCC4)n(C)c3C[C@H]2CN1C(=O)c1ccccc1 do in these assays?
eLon inh: inactive

Results for CCN(CC)c1ccc(S(=O)(=O)N2CCOCC2)cc1NC(=O)Cn1nc(C)c([N+](=O)[O-])c1C ?
LANA DNA inh: inactive; eLon inh: inactive; Keap1-Nrf2 PPI: inactive; GLD-1 TGE inh: inactive; LANA-H2A inh: inactive

Results for COc1ccc(N(C)C(=O)c2cc3c(s2)-c2ccccc2OC3)c(OC)c1 ?
LANA DNA inh: inactive; eLon inh: inactive; Keap1-Nrf2 PPI: inactive; GLD-1 TGE inh: inactive; LANA-H2A inh: 18

How did Cn1c(/N=C(\N)c2ccccc2)nc2ccccc21 do in these assays?
eLon inh: inactive

Results for COc1cccc(Nc2nc(C(N)Cc3ccc(C(F)(F)F)cc3)cs2)n1 (stereo unspecified) ?
eLon inh: inactive

Results for O=C(CSc1ccc2nnc(-c3cccnc3)n2n1)Nc1ccc(F)cc1 ?
LANA DNA inh: inactive; eLon inh: inactive; Keap1-Nrf2 PPI: inactive; GLD-1 TGE inh: inactive; LANA-H2A inh: 31
